Only some compounds are listed: those with a hit (about 4.1% of all), similar ones and a draw of the others.
hcDAF-12 act: activators of H. contortus DAF-12 nuclear receptor; activation, % at 6.8 µM; 370,000 compounds, 1.4% hits; AID 652067; HEK293 hcDAF-12 lit1-tk-luc reporter, luminescence; 0% DMSO, 100% Δ7-dafachronic acid;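 active = activation above the mean of all tested compounds plus 3 SD, cut at about 5.5% in these data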
ssDAF-12 act: activates DAF-12 receptor from parasite S. stercoralis; 370,000 compounds, 1% hits; activation, % at 6.8 µM; HEK293 ssDAF-12/GRIP1 lit1-tk-luc reporter, luminescence; % of 3 µM dafachronic acid response;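 active = activation above the mean over all tested compounds plus 3 SD, cut at about 0.9% in these data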
DAX1 inh-1: inhibitors of DAX1 repression of SF-1 activated StAR promoter | AID 652010 | inhibition, % at 6.8 µM | HEK293T StAR-luciferase reporter, SF-1/DAX-1 repression relief | 370,000 compounds, 1.1% hits;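 active = inhibition above the mean over all tested compounds plus 3 SD, cut at about 3.6% in these data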;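 note: higher inhibition means more luminescence from relief of DAX-1 repression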
DAX1 inh-2: inhibits human nuclear receptor DAX1; HEK293 Gal4-DAX1 luciferase reporter, luminescence; inhibition, % at 6.75 µM; 340,000 compounds, 0.99% hits; AID 504766;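 active = inhibition above the mean over all tested compounds plus 3 SD, cut at about 4.2% in these data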;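 note: inhibition shows as a rise in luminescence from relieved DAX1 repression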
Target sequence (P51843 207-470 limits assumed): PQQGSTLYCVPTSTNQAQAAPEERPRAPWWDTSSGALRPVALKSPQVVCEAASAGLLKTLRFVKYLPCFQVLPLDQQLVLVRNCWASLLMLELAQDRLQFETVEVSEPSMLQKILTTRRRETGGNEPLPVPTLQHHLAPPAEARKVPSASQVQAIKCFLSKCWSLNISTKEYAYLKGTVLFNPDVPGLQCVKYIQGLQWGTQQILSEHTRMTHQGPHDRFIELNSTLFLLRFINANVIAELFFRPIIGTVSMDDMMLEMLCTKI
hgDAF12 agonist: agonists of H. glycines DAF-12 nuclear receptor; HEK293 GAL4-hgDAF12 UAS-luciferase reporter, agonist luminescence; normalized to butyrate control; 370,000 compounds, 1.8% hits; activation, % at 6.8 µM;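 active = activation above a cutoff set at the mean of all screened compounds plus 3 SD, cut at about 10% in these data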
Large screens that a line does not name were inactive.

CCc1ccc2nc(NC(=O)c3cc(C)on3)sc2c1	hgDAF12 agonist 12
COC(=O)CN1C(=O)N(c2ccccc2)C(N(O)C(=O)Nc2ccccc2)C1(C)C (centres undefined)	DAX1 inh-2 4.6
c1ccc2ncc(-n3cnnn3)cc2c1	none
Cc1cc(C(=O)COC(=O)C2=COCCO2)c(C)n1-c1ccc2c(c1)OCO2	none
CCN(CC)CCn1c2c(c(SCC(=O)Nc3nc4ccccc4s3)nc1=O)CCC2	hcDAF-12 act 5.8
COc1ccc(-c2nnc(N(C)C(=O)C3CCCO3)s2)cc1 (centres undefined)	hgDAF12 agonist 13
C[C@@H](NC(=O)[C@@H]1Cc2ccccc2CN1)C(=O)Nc1ccc2c(c1)OCO2	DAX1 inh-2 5.2
COc1ccc(-c2c(C(=O)c3ccc(Br)cc3)[nH]c(N)c2C(=O)NCCc2c[nH]c3ccccc23)cc1OC	none (no result: DAX1 inh-2)
Cc1nc(-c2ccc(O)c(O)c2)cs1	none
Cc1sc(N/N=C/C=C/c2ccccc2)nc1-c1ccccc1	hcDAF-12 act 6.0
Cc1nc(NC(=O)CSc2nnnn2C)sc1C	none
N/C(=N\OC(=O)c1ccc(Cl)cc1)c1ccccn1	DAX1 inh-1 4.2
Nc1[nH]c(C(=O)c2ccccc2)c(-c2ccc(Cl)cc2)c1C(=O)c1c[nH]c2ccc(F)cc12	none (no result: DAX1 inh-2)
N#CC1=C(N)Oc2c(O)cc3ccccc3c2C1c1ccsc1 (centres undefined)	ssDAF-12 act 6.0
COc1ccc2c(c1)Sc1ccc(Cl)cc1N2	none (no result: DAX1 inh-1, DAX1 inh-2)
O=C(Cn1ccc([N+](=O)[O-])n1)N1CCCCC1	DAX1 inh-2 5.5
COc1ccc(-c2cc(NC=O)c3ncc(-c4ccc(OC)c(OC)c4)n3c2)cc1OC	none (no result: DAX1 inh-2)
Cc1nc2ccc3nc(NC(=O)C4COc5ccccc5O4)sc3c2s1 (centres undefined)	none
CCOC(=O)c1cc(-c2ccc(N)cc2)sc1N	none
Cc1nc2c(-c3ccccc3)c[nH]n2c(=O)c1Cc1ccccc1	DAX1 inh-2 5.7
COc1cc(C(=O)NC2CCN(C)CC2)ccc1Nc1ncc2c(n1)N(Cc1ccccc1)CCC(=O)N2C	DAX1 inh-2 7.8
CC(=O)Cn1ncc(Br)c(Br)c1=O	DAX1 inh-2 6.6
Cc1ccc(Cn2nnc3c2-c2cc(F)ccc2S(=O)(=O)N(C(C)(C)C)C3)cc1	none (no result: DAX1 inh-2)
N#Cc1cc2cc(Cl)ccc2[nH]c1=O	DAX1 inh-1 4.1 (no result: DAX1 inh-2)
Cc1cccc(Nc2nc(-c3ccc4c(c3)OCCO4)cs2)c1	hcDAF-12 act 5.8, hgDAF12 agonist 13
COC(=O)c1cc2c(c3c4cc(F)ccc4n(S(=O)(=O)c4ccc(C)cc4)c13)C(=O)N(C)C2	none (no result: DAX1 inh-2)
Nc1nc(SCC(=O)Nc2ccc(OCc3ccccc3)cc2)n[nH]1	DAX1 inh-2 5.2
O=c1c2ccccc2oc2cc(NCCCN3CCOCC3)ccc12	hgDAF12 agonist 11.7
O=C(N/N=C/c1c[nH]c2ccccc12)C1CC1(c1ccccc1)c1ccccc1 (centres undefined)	none
O=C(CSc1nnc(SCc2ccc(Cl)cc2)s1)N/N=C/c1c[nH]c2ccccc12	hcDAF-12 act 5.6
Cn1cnnc1SCC(=O)NCc1ccccc1	hgDAF12 agonist 11.6
O=C(/C=C(\Nc1cccc(Cl)c1)c1ccccc1)c1ccccc1	DAX1 inh-1 3.7 (no result: DAX1 inh-2)
COc1cc2ccnc(C=NO)c2cc1OC	none
Cn1c(NCc2cccnc2)nc2cc(-c3cccc(C(F)(F)F)c3)sc2c1=O	none (no result: DAX1 inh-2)
CCOc1c2ccc(C(=O)NCCc3cccs3)cc2nn1CC	hgDAF12 agonist 11.9
CCN(CC)CCn1c2c(c(SCC(=O)Nc3nc4ccc(C)cc4s3)nc1=O)CCC2	none
COC(=O)[C@@]12C[C@@H](CC(=O)NCc3cccc4ccccc34)C(=O)N(Cc3ccc4c(c3)OCO4)C1=CCC(C)(C)C2	none (no result: DAX1 inh-2)
CC1(C)CC(=O)C=C(c2ccc(COC(=O)c3ccccc3)cc2)C1=O	DAX1 inh-1 3.9, hgDAF12 agonist 11
CC(C)n1nnnc1C1(C)CN(S(C)(=O)=O)CC(=O)N1Cc1cccc(C(F)(F)F)c1 (centres undefined)	none (no result: DAX1 inh-2)
CCCCOc1ccc(C2CCC(C(C)=O)C(C)C2)cc1 (centres undefined)	DAX1 inh-2 4.7
Cc1ccccc1C1(O)c2ccccc2-c2ccccc21	none
COc1ccc(C2Nc3cccc4cccc(c34)N2)cc1Br	ssDAF-12 act 1.1
COc1ccccc1NC(C)=O	none
COCCn1c(SCC(=O)Nc2ccc(C)cc2C)nc2c(oc3ccccc32)c1=O	ssDAF-12 act 0.9
CC1CN/C(=C\C(=O)c2ccccc2)C(=O)N1 (centres undefined)	none
CCCn1c2ccccc2c2cc(C(=O)O)ccc21	none
COc1ccc2c(c1OC)C(=O)N(c1ccccn1)C2	hcDAF-12 act 5.8, ssDAF-12 act 1.3, hgDAF12 agonist 13
O=C(CCc1ccccc1)Nc1ccccc1F	DAX1 inh-1 3.7, hgDAF12 agonist 11.7
CN(CC(=O)Nc1ccccc1Br)C(=O)C(Cc1ccccc1)NC(=O)c1ccccc1 (centres undefined)	none
N#CCC(=O)N/N=C\c1ccc(OC/C=C/c2ccccc2)cc1	none
Cc1[nH]ccc2cc3nc4ccccc4c3cc12	hcDAF-12 act 5.7
O=C(CSc1nc2c(cnn2-c2ccccc2)c(=O)[nH]1)NC1CCS(=O)(=O)C1 (centres undefined)	DAX1 inh-2 5.7
CN(C)c1ccc(P(=O)(Nc2cccc(C(F)(F)F)c2)N2CCOCC2)c(NC(=O)c2cccs2)c1 (centres undefined)	ssDAF-12 act 1.4
Cc1nc(Nc2ccc(F)cc2)nc(Nc2ccc(F)cc2)c1[N+](=O)[O-]	DAX1 inh-2 4.7
Cc1ccnc(Nc2nc(-c3ccc(F)cc3)cs2)c1	hcDAF-12 act 6.4, hgDAF12 agonist 12
CCOC(=O)[C@]12CCC=C1N(Cc1cccc3ccccc13)C(=O)[C@H](CC(=O)NCc1ccc(OC)c(OC)c1)C2	none (no result: DAX1 inh-2)
Cc1ccc(C(=O)NCC(=O)OC(C)C(=O)Nc2ccccc2[N+](=O)[O-])s1 (centres undefined)	DAX1 inh-1 3.6
Cc1cccc(NC(=S)NNc2cccc(Cl)c2)c1	ssDAF-12 act 1.0
Nc1nccnc1C(=O)OCC(=O)NCCc1ccc(Cl)cc1	none
CCCc1nnc(NC(=O)CCC(=O)N2CCN(S(=O)(=O)c3ccc(C)cc3)CC2)s1	ssDAF-12 act 1.1
O=C(O)c1ccc(Nc2nc(-c3ccc([N+](=O)[O-])cc3)nc3ccccc23)cc1	hcDAF-12 act 5.6
CCOc1ccc(S(=O)(=O)/N=C(/Nc2ccc(C)c(S(=O)(=O)N3CCOCC3)c2)c2ccccc2)cc1	none
CCCc1cc(C(=O)Nc2cc(OC)c(Cl)cc2OC)no1	hcDAF-12 act 6.5
CCOC(=O)N1CCN(C(=O)C2CCN(C(=O)c3ccc(C(C)(C)C)cc3)CC2)CC1	DAX1 inh-2 4.4

Source: PubChem (The Scripps Research Institute Molecular Screening Center)
